Compound activity as filed in PubChem BioAssay.
DAX1 inh-1 – DAX1 (NR0B1) inhibitors on StAR promoter, primary screen, cell-based, luminescence, SF-1 (NR5A1), full-length DAX-1. HEK293T StAR-luciferase reporter, SF-1/DAX-1 repression relief. inhibition, % at 6.8 µM. actives 1.1% (n = 370,000). AID 652010, 2013;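 active means inhibition above the mean over all tested compounds plus 3 SD, cut at about 3.6% in these data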;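 further: 0% = DAX-1 cells with DMSO and 100% = cells lacking DAX-1 with DMSO; higher inhibition means more luminescence from relief of DAX-1 repression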
ssDAF12 agonist – S. stercoralis DAF-12 nuclear receptor activators, primary screen, cell-based, luminescence, HEK293, GRIP1 co-expression, lit1-tk-luc; HEK293 ssDAF-12/GRIP1 lit1-tk-luc reporter; % of 3 µM dafachronic acid response; activation, % at 6.8 µM; actives 1% (n = 370,000); Nuclear hormone receptor DAF-12 (Strongyloides stercoralis); AID 652126, 2013;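 active means activation above the mean over all tested compounds plus 3 SD, cut at about 0.9% in these data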;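 further: 0% = DMSO-only wells and 100% = 3 µM delta7-dafachronic acid wells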
DAX1 inh-2 – DAX1 (NR0B1) inhibitors, primary screen, cell-based, HEK293, Gal4-DAX1, luciferase luminescence; HEK293 Gal4-DAX1 luciferase reporter; AID 504766, 2011; actives 0.99% (n = 340,000); Nuclear receptor subfamily 0 group B member 1 (Homo sapiens), P51843; inhibition, % at 6.75 µM;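 active means inhibition above the mean over all tested compounds plus 3 SD, cut at about 4.2% in these data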;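 further: 0% = DAX1-transfected cells with DMSO and 100% = empty-vector control cells with DMSO; inhibition shows as a rise in luminescence from relieved DAX1 repression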
Target sequence (P51843 207-470 limits assumed): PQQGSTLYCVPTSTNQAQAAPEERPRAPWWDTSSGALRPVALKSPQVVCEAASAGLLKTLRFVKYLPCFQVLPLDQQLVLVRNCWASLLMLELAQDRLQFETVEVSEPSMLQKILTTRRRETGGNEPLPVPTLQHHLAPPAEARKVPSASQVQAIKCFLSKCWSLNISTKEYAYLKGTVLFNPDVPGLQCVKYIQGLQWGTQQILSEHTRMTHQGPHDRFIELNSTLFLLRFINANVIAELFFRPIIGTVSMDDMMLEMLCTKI
hcDAF-12 act – H. contortus DAF-12 nuclear receptor activators, primary screen, cell-based, luminescence, HEK293, lit1-tk-luc reporter; HEK293 hcDAF-12 lit1-tk-luc reporter; 0% DMSO, 100% Δ7-dafachronic acid; activation, % at 6.8 µM; actives 1.4% (n = 370,000); AID 652067, 2013;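 active means activation above the mean of all tested compounds plus 3 SD, cut at about 5.5% in these data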;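 further: 100% = response to 3 µM Δ7-dafachronic acid high control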
hgDAF-12 ag – H. glycines DAF-12 receptor agonists, primary screen, cell-based, luminescence, HEK293, GAL4 fusion, UAS-luciferase; Nuclear hormone receptor DAF-12 (Heterodera glycines), GAL4 fusion; HEK293 GAL4-hgDAF12 UAS-luciferase reporter, agonist luminescence; normalized to butyrate control; activation, % at 6.8 µM; actives 1.8% (n = 370,000); AID 687014, 2013;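 active means activation above a cutoff set at the mean of all screened compounds plus 3 SD, cut at about 10% in these data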;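 further: 0% = DMSO wells and 100% = sodium butyrate wells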
An asterisk follows results filed as active; nt = not tested or not shown. Compounds with a hit are over-represented: about 4.1% of the library has one in this group of screens.

SMILES	DAX1 inh-1	ssDAF12 agonist	DAX1 inh-2	hcDAF-12 act	hgDAF-12 ag
O=C(O)Cn1c(SCc2cccc3ccccc23)nc2ccccc21	0	0	0	6.1*	1
Cc1ccc(-c2csc(-c3c[nH]c4ccccc34)n2)c(C)c1	1	0	2	1	9
CCCC/C=C1/[C@H](c2ccc(Cl)cc2)N(Cc2ccc3c(c2)OCO3)C2=N[C@H](c3ccccc3)CC(=O)N21	0	-2	nt	-1	-2
C/C(CC(=O)NC(C)(C)C)=N\NC(=O)c1ccccc1N	3	0	4.7*	2	10
CCOc1ccc(N(CC(=O)NCc2ccccc2C)S(C)(=O)=O)cc1	2	0	4.3*	2	8
Cc1cccc(C(=O)NC2CCN(S(=O)(=O)c3ccccc3F)CC2)c1	0	-2	4.3*	-3	-2
CCOc1ccccc1NC(=O)CSc1nc2ccccc2nc1N1CCOCC1	0	0	1	3	-2
CC(C)Cc1nnc(NC(=O)C2=COCCO2)s1	3.8*	-1	2	2	7
COCCn1c(SCC(=O)N2CCCC2)nc2c([nH]c3ccccc32)c1=O	0	1	-1	3	0
Clc1ccc(-n2nnc(-c3cccnc3Cl)n2)cn1	1	-1	2	2	7
Cc1nc(-c2ccc(NC(=O)c3ccccc3Br)cc2)cs1	3	1	1	-1	21*
CCC(=NCCc1ccc(OC)c(OC)c1)c1ccccc1O	-1	0	6.1*	0	2
O=C(NCC1CCCO1)/C(=C/c1ccccc1)NC(=O)c1ccccc1 (stereo not drawn)	0	-1	-2	0	4
Clc1ccc(CSc2nnc(-c3ccccn3)n2Cc2cccs2)cc1Cl	4.2*	0	nt	1	1
CN(C)c1ccc(N/C=C/C(=O)c2ccccc2)cc1	-1	-1	1	0	2
CCCn1c(=O)c(C(=O)Nc2cccc(C)c2)c(O)c2ccccc21	0	0	-1	1	1
COc1ccccc1-c1nn2c(-c3ccco3)nnc2s1	3	0	5.9*	2	8
COc1ccc(S[C@]2(C(=O)N(C)C)CC(=O)N(C(=O)c3ccccc3)[C@@H]2c2ccc(OC)cc2)cc1	-2	-1	nt	-1	-3
CCOC(=O)c1c(NC(=O)c2nn(CC)cc2Br)sc(C)c1C	0	-1	-1	3	0
CC(C)n1cc(/C=N/Nc2ccc(Cl)c(C(=O)O)c2)c2ccccc21	nt	nt	4.5*	nt	nt
CCOC(=O)C1(Cc2ccccc2Cl)CCN(C(=O)c2cc(C)on2)CC1	0	-1	1	0	7
CN(C)c1ccc(Nc2nc(N)c3ccccc3n2)cc1	2	1	-5	4	10*
Clc1cccc(/C=N/Nc2nc(Cl)nc3ccccc23)c1	2	0	4	6.6*	5
O=C(CSc1nnc(NC(=O)c2ccccc2Cl)s1)NC1CC1	1	0	2	5.6*	7
Cc1ccccc1NS(=O)(=O)c1ccc(C(=O)NCC2(N3CCOCC3)CCCCC2)cc1	-1	-2	1	0	3
CN=C1S/C(=C\c2cc(C)n(-c3ccccc3F)c2C)C(=O)N1C	-2	-3	1	-3	-6
O=C(OC12CCCN(C1)/C(=C/c1cccnc1)C2)c1ccc(F)cc1 (stereo not drawn)	-3	-2	nt	-6	-5
CCSc1nnc(NC(=O)CC(C)C)s1	1	-2	6.4*	1	2
